# System: not listed separately
# Experiment: binders of probe aHhip on microarray, primary screen, stem cell growth factor project, biochemical, small-molecule microarray, fluorescence 635/667 (AID 1087);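 further: score merges spot fluorescence at 667nm with spot signal to noise ratio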
# Conditions: higher = more signal
row,Structure (SMILES),composite z-score
1,C=C(CCCC)/C(=C/C[C@H](OC(C)=O)c1cccc(OCCO)c1)c1cc(C(=O)OC)ccc1OC,-0.201
2,C=C(COC)/C(=C/C[C@H](OC(=O)c1ccncc1)c1ccc(OCCO)cc1)c1cc(C(=O)OC)ccc1OC,0.113
3,NC(=O)NCC#Cc1ccc2c(c1)[C@]1(C(=O)N2)[C@H](C(=O)Nc2nc3ccccc3s2)[C@H]2C(=O)O[C@H](c3ccccc3)[C@H](c3ccccc3)N2[C@@H]1c1ccc(OCCO)cc1,-0.347
4,C=CCNC(=O)[C@H]1[C@@H]2C(=O)O[C@@H](c3ccccc3)[C@@H](c3ccccc3)N2[C@@H](c2ccc(O)cc2)[C@]12C(=O)Nc1ccc(C#CC3=CCCCC3)cc12,0.199
5,C=CCC(OC(C)=O)[C@@H]1[C@@H](N(Cc2cccc3ccccc23)C(=O)c2ccc(-c3ccccc3)cc2)c2cc(OCCCO)ccc2N1C(=O)c1ccc2ccccc2n1 (stereo partly drawn),0.28
6,O=C1c2ccccc2[C@](Cc2ccccc2I)(C(=O)O)[C@H](c2ccc(CO)cc2)N1Cc1ccccc1,-0.226
7,CC(C)[C@@H](C(=O)O)n1cc(-c2ccccc2)nn1,-0.0645
8,C/C=C/CN(C(=O)C#Cc1ccccc1)[C@H](CO[Si](C)(C)C(C)(C)C)c1ccccc1,-0.435
9,COCCOC(=O)N1C(=O)[C@@]2(c3cc(C#CCCO)ccc31)[C@H](c1ccc(O)cc1)N1[C@H](c3ccccc3)[C@H](c3ccccc3)OC(=O)[C@H]1[C@@H]2C(=O)N1CCc2cc(OC)c(OC)cc2C1,-0.271
10,Cc1ccc(S[C@]2(C(=O)NC3CC3)CC(=O)N(Cc3cc(C(F)(F)F)cc(C(F)(F)F)c3)[C@@H]2c2ccc(CO)cc2I)cc1,-0.494
11,C[N+](C)(C)CCCC[C@@H]1NC(=O)[C@H]2C[C@@H](C(=O)NCCCCCNC(=O)CS)[C@@H](c3ccc(O)cc3)N2C1=O,0.0623
12,CC[C@H](C)C(=O)O[C@H]1CC[C@]2(C)C3=C(CCC2C1(C)C)[C@]1(C)CC[C@H]([C@H](C)CCCC(C)C)[C@@]1(C)CC3 (stereo partly drawn),0.315
13,COCCOC(=O)N1C(=O)[C@@]2(c3cc(C#CCC(C(=O)OC)C(=O)OC)ccc31)[C@H](C(=O)N1CCCCCCC1)[C@H]1C(=O)O[C@H](c3ccccc3)[C@H](c3ccccc3)N1[C@@H]2c1ccccc1OCCO,2.72
14,C=CCOC(=O)[C@H]1[C@@H]2C(=O)O[C@@H](c3ccccc3)[C@@H](c3ccccc3)N2[C@@H](c2ccc(OCCOC(=O)[C@H]3C[C@H]4C(=O)NCC(=O)N4[C@H]3c3ccc(O)cc3)cc2)[C@]12C(=O)Nc1ccc(I)cc12,0.064
15,CC#CCO[Si](C#CCCCCCC)(C(C)C)C(C)C,-0.341
16,CC(c1ccccc1)C(O)C1C=CC2C(=O)N(c3ccccc3)C(=O)C2N1Nc1ccc(C#N)cc1 (stereo not drawn),0.0139
17,O=C1c2ccccc2[C@@]2(Cc3ccccc3N(Cc3ccccc3)C2=O)[C@H](c2ccc(CO)cc2)N1Cc1ccccc1,-0.0645
18,CC(C)CNC(=O)[C@@H]1c2ccccc2C(=O)N(CC23CC4CC(CC(C4)C2)C3)[C@H]1c1ccc(CO)cc1,-0.115

# System: PRMT1 (protein arginine N-methyltransferase 1)
# Experiment: PRMT1 binders on small-molecule microarrays, primary screen, biochemical, small-molecule microarray, 635 nm fluorescence (AID 1088);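 further: binding of Prmt1 protein to compounds spotted on small-molecule microarray slides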
# Conditions: small-molecule microarray binding, higher = more signal
row,Structure (SMILES),composite z-score
1,COCCOC(=O)N1C(=O)[C@@]2(c3cc(C#CCNC(N)=O)ccc31)[C@H](C(=O)NC[C@H](O)c1ccccc1)[C@H]1C(=O)O[C@H](c3ccccc3)[C@H](c3ccccc3)N1[C@@H]2c1ccc(OCCO)cc1,1.55
2,COC(=O)[C@@]1(Cc2ccc(F)cc2)[C@H]2c3cc(C(=O)N(C)C)n(CCn4cc([N+](=O)[O-])nc4C)c3C[C@H]2CN1C(=O)c1ccccc1,-0.394
3,CN(C)CCCCNC(=O)[C@H]1C[C@H]2C(=O)N[C@@H](Cc3ccccc3)C(=O)N2[C@H]1c1cccc(OCCO)c1,0.193
4,CCCCN1CC=CC23O[C@@H]4/C=C\CCC(C)OC(=O)C4[C@H]2C(=O)N(C(C)CO)[C@@H]3C1=O (stereo partly drawn),-1.58
5,CCCCC(=C=CC[C@@H](O)c1cccc(OCCO)c1)CCO,0.468
6,CN1C=C(C(=O)OCCS(C)(=O)=O)C(C(=O)OCCS(C)(=O)=O)=CC(CCCO)=CC1c1ccc(CN2CCCC2)cc1 (stereo not drawn),1.48
7,C#CCN(C/C=C/c1ccccc1)[C@H](CO[Si](C)(C)C(C)(C)C)c1ccccc1,0.21
8,O=C1O[C@H](c2ccccc2)[C@H](c2ccccc2)N2[C@H]1[C@@H](C(=O)N1CCN(c3ncccn3)CC1)[C@]1(C(=O)Nc3ccccc31)[C@H]2c1ccc(O)cc1,1.51
9,[N-]=[N+]=NCc1ccccc1[C@@H]1OC(c2ccc(OCCCO)cc2)=N[C@]1(Cc1ccccc1)C(=O)NCc1ccccc1,0.872
10,C=CCOC(=O)[C@H]1[C@@H]2C(=O)O[C@@H](c3ccccc3)[C@@H](c3ccccc3)N2[C@@H](c2ccc(OCCOC(=O)[C@@H]3C[C@@H]4C(=O)N[C@@H](CC(C)C)C(=O)N4[C@@H]3c3ccc(O)cc3)cc2)[C@]12C(=O)Nc1ccc(I)cc12,1.58
11,CC(C)CNC(=O)[C@@]1(C)c2ccccc2C(=O)N(Cc2cc(F)cc(C(F)(F)F)c2)[C@H]1c1ccc(CO)cc1,1.56
12,NCCCC[C@@H]1NC(=O)[C@H]2C[C@@H](C(=O)O)[C@@H](c3cccc(OCCO)c3)N2C1=O,1.53
13,CC(C)C[C@@H]1NC(=O)[C@H]2C[C@@H](C(=O)NCCCCCNC(=O)CS)[C@@H](c3ccc(O)cc3)N2C1=O,1.54
14,CO[C@H]1O[C@H](CO)[C@@H](OC(=O)Nc2ccccc2)[C@@H]2OC(=O)[C@H](Cc3ccccc3)C/C=C/C[C@@H](Cc3ccccc3)C(=O)O[C@@H]12,1.55
15,CC(C)CNC(=O)[C@@H]1c2ccccc2C(=O)N(Cc2ccccc2Cl)[C@H]1c1ccc(CO)cc1,-0.469
16,CCc1cccc(NC(=O)O[C@H]2[C@H](OC(=O)Nc3ccc4c(c3)OCO4)[C@H](OC(=O)Nc3ccc4c(c3)OCO4)[C@@H](OC)O[C@@H]2CO)c1,1.55
17,CCN(CC)c1ccc(N2CC=CC34O[C@@H]5C=CCOC(=O)[C@@H]5[C@H]3C(=O)N(CCCO)[C@@H]4C2=O)cc1 (stereo partly drawn),0.586
18,C=C(CCCC)/C(=C/C[C@H](OC(C)=O)c1cccc(OCCO)c1)c1cc(C(=O)OC)ccc1OC,0.326

row,Structure (SMILES),composite z-score
1,C=C(COC)/C(=C/C[C@H](OC(=O)c1ccncc1)c1ccc(OCCO)cc1)c1cc(C(=O)OC)ccc1OC,1.41
2,NC(=O)NCC#Cc1ccc2c(c1)[C@]1(C(=O)N2)[C@H](C(=O)Nc2nc3ccccc3s2)[C@H]2C(=O)O[C@H](c3ccccc3)[C@H](c3ccccc3)N2[C@@H]1c1ccc(OCCO)cc1,-0.006
3,C=CCNC(=O)[C@H]1[C@@H]2C(=O)O[C@@H](c3ccccc3)[C@@H](c3ccccc3)N2[C@@H](c2ccc(O)cc2)[C@]12C(=O)Nc1ccc(C#CC3=CCCCC3)cc12,1.42
4,C=CCC(OC(C)=O)[C@@H]1[C@@H](N(Cc2cccc3ccccc23)C(=O)c2ccc(-c3ccccc3)cc2)c2cc(OCCCO)ccc2N1C(=O)c1ccc2ccccc2n1 (stereo partly drawn),0.929
5,O=C1c2ccccc2[C@](Cc2ccccc2I)(C(=O)O)[C@H](c2ccc(CO)cc2)N1Cc1ccccc1,1.55
6,CC(C)[C@@H](C(=O)O)n1cc(-c2ccccc2)nn1,0.0283
7,C/C=C/CN(C(=O)C#Cc1ccccc1)[C@H](CO[Si](C)(C)C(C)(C)C)c1ccccc1,0.437
8,COCCOC(=O)N1C(=O)[C@@]2(c3cc(C#CCCO)ccc31)[C@H](c1ccc(O)cc1)N1[C@H](c3ccccc3)[C@H](c3ccccc3)OC(=O)[C@H]1[C@@H]2C(=O)N1CCc2cc(OC)c(OC)cc2C1,1.52
9,Cc1ccc(S[C@]2(C(=O)NC3CC3)CC(=O)N(Cc3cc(C(F)(F)F)cc(C(F)(F)F)c3)[C@@H]2c2ccc(CO)cc2I)cc1,1.28
10,C[N+](C)(C)CCCC[C@@H]1NC(=O)[C@H]2C[C@@H](C(=O)NCCCCCNC(=O)CS)[C@@H](c3ccc(O)cc3)N2C1=O,0.808
11,CC[C@H](C)C(=O)O[C@H]1CC[C@]2(C)C3=C(CCC2C1(C)C)[C@]1(C)CC[C@H]([C@H](C)CCCC(C)C)[C@@]1(C)CC3 (stereo partly drawn),0.0683
12,COCCOC(=O)N1C(=O)[C@@]2(c3cc(C#CCC(C(=O)OC)C(=O)OC)ccc31)[C@H](C(=O)N1CCCCCCC1)[C@H]1C(=O)O[C@H](c3ccccc3)[C@H](c3ccccc3)N1[C@@H]2c1ccccc1OCCO,1.56
13,C=CCOC(=O)[C@H]1[C@@H]2C(=O)O[C@@H](c3ccccc3)[C@@H](c3ccccc3)N2[C@@H](c2ccc(OCCOC(=O)[C@H]3C[C@H]4C(=O)NCC(=O)N4[C@H]3c3ccc(O)cc3)cc2)[C@]12C(=O)Nc1ccc(I)cc12,1.3
14,CC#CCO[Si](C#CCCCCCC)(C(C)C)C(C)C,0.276
15,CC(c1ccccc1)C(O)C1C=CC2C(=O)N(c3ccccc3)C(=O)C2N1Nc1ccc(C#N)cc1 (stereo not drawn),1.55
16,O=C1c2ccccc2[C@@]2(Cc3ccccc3N(Cc3ccccc3)C2=O)[C@H](c2ccc(CO)cc2)N1Cc1ccccc1,0.131
17,CC(C)CNC(=O)[C@@H]1c2ccccc2C(=O)N(CC23CC4CC(CC(C4)C2)C3)[C@H]1c1ccc(CO)cc1,0.797

# From PubChem BioAssay
